Measurements: PubChem BioAssay (NCATS)
Results filed as inconclusive are left out. Unmarked numbers belong to inactive results. Calls come from the whole dose curve; as a rule, active = well fitted activation curve with a large enough effect; inconclusive = small, poorly fitted or top-dose-only effect; inactive = flat fitted curve, though single readings scatter.

Experiment: Cellular Toxicity (caspase-3) Jurkat (AID 655);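 note: cells exposed to compound for 16 h at 37 °C before reading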
Settings: Jurkat caspase-3 activation, luminescence, DMSO = 0%, tamoxifen = 100%; series mostly up to 92.2 µM; caspase-3 activation: at the top concentration
Text: NIH Chemical Genomics Center [NCGC]
NIH Molecular Libraries Screening Centers Network [MLSCN]
National Institutes of Environmental Health Sciences [NIEHS]
National Toxicology Program [NTP]
We have developed a 1536-well cell-based assay for quantitative high throughput screening (qHTS) against a number of cell lines to determine in vitro caspase 3/7 of small molecules. This particular assay uses the Jurkat cell line which is derived from human T cell leukemia.
NCGC Assay Protocol Summary:
The Caspase-Glo 3/7 assay (Promega) is a homogeneous method to measure caspase-3 and caspase-7 activities in cultured cells. The quantitation of caspase 3/7 activity is based on the cleavage of a peptide-aminoluciferin substrate. After caspase cleaves the substrate the free aminoluciferin is liberated and serves as the substrate of luciferase, which generates the light. The luminescent signal is proportional to amount of caspase 3/7 activity present.
Using the Caspase-Glo 3/7 assay, the amount of caspase 3/7 activity was measured in the Jurkat cell line with complete culture medium following compound treatment for 16 hours. The assay was performed in opaque white 1536-well plates. In the screen, tamoxifen and doxorubicin were used as positive controls. Library compounds were measured for their ability to cause the activation of caspase 3/7 in the cell line, as reflected by an increase in luminescence signal, in a concentration-dependent manner. Data were normalized to the controls for basal activity (DMSO only) and 100% stimulation (100 uM tamoxifen). AC50 values were determined from concentration-response data modeled with the standard Hill equation.
qHTS protocol for caspase 3/7 assay in Jurkat cells
[Step] [Parameter] [Value] [Description]
1. Reagent; 5 uL; 5000 Jurkat cells/well
3. Controls; 23 nL; Tamoxifen 0.23 uM to 100 uM & Doxorubicin 7.0 pM to 100 uM
4. Time; 16 hr; 37 °C incubation
5. Reagent; 5 uL; Caspase-Glo 3/7 reagent
6. Time; 20 min; Room Temperature
7. Detection; Luminescence; Viewlux plate reader
Keywords: caspase 3/7, apoptosis, Jurkat cell line, luminescence, NTPHTS, NTPHTS_NCGC, NIEHS, EPA, DSSTox, MLSMR, MLSCN, NIH Roadmap, qHTS, NCGC

Row | Structure (SMILES) | caspase-3 activation [%]
1 | CCOC(=O)c1ccccc1N | -1.51
2 | c1ccc2c(c1)-c1cccc3cccc-2c13 | 1.77
3 | CC(=O)/C=C/c1ccccc1 | 1.28
4 | COC(=O)c1ccccc1C(=O)OC | 1.04
5 | Cc1ccccc1O | 0.192
6 | O=Cc1ccccc1 | -1.44
7 | CC(C)COC(=O)c1ccccc1C(=O)OCC(C)C | -0.415
8 | Oc1ccccc1Cl | -1.63
9 | CCOc1cc(C=O)ccc1O | 2.63
10 | c1ccc(Nc2ccc3ccccc3c2)cc1 | -1.66
